What is called AC50 is the concentration giving half of the maximal activity seen.

The source made the active and inactive calls. Rule for the calls: active = hit-call score of the fitted dose curve at least 0.9, where 1 is the maximum; inactive = score below 0.9.

Outcome and AC50 data for four compounds are collected here from PubChem BioAssay (EPA / NIEHS).

Read-out in experiment [1]: Tissue Factor, F3 (gene 2152)
Briefly: BSK_CASM3C_TissueFactor: BioMAP Diversity Plus: CASM3C Assay for Tissue Factor Biomarker Activity (AID 2283052).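 Note: cell surface tissue factor protein level read by ELISA.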 Particulars: primary human coronary artery smooth muscle cells; actives raise or lower the signal.

Read-out in experiment [2]: Urokinase-type plasminogen activator receptor (uPAR), PLAUR (gene 5329)
The experiment in a line: BSK_CASM3C_uPAR: BioMAP Diversity Plus: CASM3C Assay for Urokinase-type plasminogen activator receptor (uPAR) Biomarker Activity (AID 2283054).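 Note: cell-surface uPAR protein level quantified by ELISA.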 Particulars: primary human coronary artery smooth muscle cells; actives raise or lower the signal.

Read-out in experiment [3]: Collagen III, COL3A1 (gene 1281)
Briefly: BSK_hDFCGF_CollagenIII: BioMAP Diversity Plus: hDFCGF Assay for Collagen III Biomarker Activity (AID 2283056). Conditions: primary human foreskin fibroblasts; actives raise or lower the signal. An outline of the steps: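 ELISA readout of Collagen III in human dermal (foreskin) fibroblasts, taken 24 h post-treatment. Gain or loss relative to DMSO vehicle fitted in both directions.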

Read-out in experiment [4]: Epidermal growth factor receptor (EGFR), EGFR (gene 1956)
Briefly: BSK_hDFCGF_EGFR: BioMAP Diversity Plus: hDFCGF Assay for Epidermal growth factor receptor (EGFR) Biomarker Activity (AID 2283057). Conditions: primary human foreskin fibroblasts; actives raise or lower the signal. The gist of the method:
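Primary human foreskin fibroblasts (hDFCGF system), sampled 24 h after dosing; EGFR quantified by ELISA. Bidirectional fit relative to DMSO baseline; SRB total-protein staining in parallel cultures for cytotoxicity.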

Read-out in experiment [5]: Interleukin-8 (IL8), CXCL8 (gene 3576)
The experiment in a line: BSK_hDFCGF_IL8: BioMAP Diversity Plus: hDFCGF Assay for Interleukin-8 (IL8) Biomarker Activity (AID 2283058). Particulars: primary human foreskin fibroblasts; actives raise or lower the signal. An outline of the steps: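 IL-8 levels read by ELISA at 24 hours after dosing human skin fibroblast cultures. Parallel SRB staining assessed overt cytotoxicity, and gain or loss of signal was fitted against DMSO control.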

The nature of experiment [6]: BSK_hDFCGF_Proliferation: Cell Proliferation Assessment in the BioMAP Diversity Plus: hDFCGF Assay (AID 2283059).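 Note: curves fitted for both rise and fall of signal versus DMSO baseline.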 Conditions: primary human foreskin fibroblasts. An outline of the steps:
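Primary human foreskin fibroblasts, sub-confluent; […]; 10% TCA fix, 0.1% SRB stain, A560 total protein. Gain/loss fitted bidirectionally vs DMSO control.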

Experiment [7] can be described thus: BSK_hDFCGF_SRB: Viability Assessment in the BioMAP Diversity Plus: hDFCGF Assay (AID 2283061).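 Note: cells exposed to compound for 24 h before the read.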 Conditions: primary human foreskin fibroblasts. An outline of the steps:
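Viability was read as total protein: after 10% TCA fixation, wells were stained with 0.1% sulforhodamine B and read at 560 nm. Primary human foreskin fibroblasts were dosed for 24 h, with bidirectional fitting versus DMSO.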

Read-out in experiment [8]: Vascular cell adhesion molecule 1 (VCAM1), VCAM1 (gene 7412)
Briefly: BSK_hDFCGF_VCAM1: BioMAP Diversity Plus: hDFCGF Assay for Vascular cell adhesion molecule 1 (VCAM1) Biomarker Activity (AID 2283065). Particulars: primary human foreskin fibroblasts; actives raise or lower the signal. An outline of the steps:
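ELISA readout of VCAM-1 on human dermal fibroblast primary cultures, 24 h after chemical exposure. Gain or loss of signal fitted in both directions against DMSO baseline.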

Read-out in experiment [9]: Plasminogen activator inhibitor-1 (PAI1), SERPINE1 (gene 5054)
The experiment in a line: BSK_hDFCGF_PAI1: BioMAP Diversity Plus: hDFCGF Assay for Plasminogen activator inhibitor-1 (PAI1) Biomarker Activity (AID 2283066). Conditions: primary human foreskin fibroblasts; actives raise or lower the signal. The gist of the method:
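Human foreskin fibroblast primary cells, 24 h chemical exposure; PAI-1 measured by ELISA. Bidirectional fitting relative to DMSO; parallel cultures stained with SRB for total protein to flag overt cytotoxicity.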

Read-out in experiment [10]: Intercellular Adhesion Molecule 1 (ICAM1), ICAM1 (gene 3383)
Briefly: BSK_KF3CT_ICAM1: BioMAP Diversity Plus: KF3CT Assay for Intercellular Adhesion Molecule 1 (ICAM1) Biomarker Activity (AID 2283067). Particulars: primary human keratinocytes with fibroblasts; actives raise or lower the signal. The gist of the method:
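Cell-surface ICAM-1 was measured by ELISA 24 h after dosing primary human skin keratinocytes co-cultured with fibroblasts. Parallel SRB staining tracked overt cytotoxicity. Gain or loss of signal was fitted relative to DMSO.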

Read-out in experiment [11]: Interferon-gamma inducible Protein 10 (IP10), CXCL10 (gene 3627)
Briefly: BSK_KF3CT_IP10: BioMAP Diversity Plus: KF3CT Assay for Interferon-gamma inducible Protein 10 (IP10) Biomarker Activity (AID 2283068). Conditions: primary human keratinocytes with fibroblasts; actives raise or lower the signal. An outline of the steps: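 In a primary skin co-culture of keratinocytes and fibroblasts, IP-10 is quantified by ELISA at 24 h after dosing. SRB staining of parallel wells monitors overt toxicity. Curves are fitted both directions against DMSO.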

Experiment [12] can be described thus: BSK_KF3CT_SRB: Viability Assessment in the BioMAP Diversity Plus: KF3CT Assay (AID 2283069).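 Note: total protein by sulforhodamine B staining as a cytotoxicity measure; read 24 h after compound addition.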 Particulars: primary human keratinocytes with fibroblasts. The gist of the method:
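Keratinocytes co-cultured with foreskin fibroblasts (human primary); chemical added, 24 h; fix 10% TCA, stain 0.1% SRB, A560. Bidirectional fit vs DMSO.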

Read-out in experiment [13]: Interleukin-1 alpha (IL1a), IL1A (gene 3552)
The experiment in a line: BSK_KF3CT_IL1a: BioMAP Diversity Plus: KF3CT Assay for Interleukin-1 alpha (IL1a) Biomarker Activity (AID 2283070). Conditions: primary human keratinocytes with fibroblasts; actives raise or lower the signal. An outline of the steps:
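Chemicals were dosed onto co-cultured human keratinocytes and foreskin fibroblasts, IL-1a was quantified by ELISA at 24 h, and activity was fitted in both directions relative to DMSO controls.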

Read-out in experiment [14]: TIMP metallopeptidase inhibitor 2 (TIMP2), TIMP2 (gene 7077)
The experiment in a line: BSK_KF3CT_TIMP2: BioMAP Diversity Plus: KF3CT Assay for TIMP metallopeptidase inhibitor 2 (TIMP2) Biomarker Activity (AID 2283071). Conditions: primary human keratinocytes with fibroblasts; actives raise or lower the signal. An outline of the steps: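 Co-culture of human primary keratinocytes and foreskin fibroblasts, measured 24 h after chemical dosing. TIMP-2 quantified by ELISA and fitted in both directions relative to DMSO. Cytotoxicity checked in parallel cultures by SRB total-protein staining.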

Read-out in experiment [15]: C-C motif chemokine 2 (Homo sapiens) (UniProt P13500)
The experiment in a line: BSK_KF3CT_MCP1: BioMAP Diversity Plus: KF3CT Assay for Monocyte Chemoattractant Protein 1 (MCP1/CCL2) Biomarker Activity (AID 2283073). Conditions: primary human keratinocytes with fibroblasts; actives raise or lower the signal. An outline of the steps: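 ELISA read-out of MCP-1, 24 h post-dose, in primary human skin keratinocytes co-cultured with fibroblasts. Parallel SRB staining monitors cytotoxicity; changes fitted both directions relative to DMSO.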

Read-out in experiment [16]: Matrix Metallopeptidase 9 (MMP9), MMP9 (gene 4318)
The experiment in a line: BSK_KF3CT_MMP9: BioMAP Diversity Plus: KF3CT Assay for Matrix Metallopeptidase 9 (MMP9) Biomarker Activity (AID 2283074). Conditions: primary human keratinocytes with fibroblasts; actives raise or lower the signal. An outline of the steps:
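Human keratinocyte/foreskin fibroblast co-culture; compound added; 24 h; MMP-9 by ELISA; bidirectional fit vs DMSO baseline.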

Read-out in experiment [17]: urokinase plasminogen activator (uPA), PLAU (gene 5328)
The experiment in a line: BSK_KF3CT_uPA: BioMAP Diversity Plus: KF3CT Assay for urokinase plasminogen activator (uPA) Biomarker Activity (AID 2283075). Particulars: primary human keratinocytes with fibroblasts; actives raise or lower the signal. An outline of the steps: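 ELISA readout of uPA, analyzed for signal gain or loss relative to DMSO, from a human primary keratinocyte–foreskin fibroblast co-culture measured 24 h after chemical treatment.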

Read-out in experiment [18]: E-selectin (Homo sapiens) (UniProt P16581)
Briefly: BSK_LPS_Eselectin: BioMAP Diversity Plus: LPS Assay for Eselectin Biomarker Activity (AID 2283077). Conditions: primary human HUVEC with PBMC; actives raise or lower the signal. The gist of the method:
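E-selectin ELISA on LPS-stimulated endothelial cell/PBMC co-cultures, read 24 h post-treatment; gains and losses fitted against DMSO. Parallel SRB staining (0.1% SRB after 10% TCA fixation, 560 nm) flags overt cytotoxicity.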

Read-out in experiment [19]: Interleukin-8 (IL8), CXCL8 (gene 3576)
The experiment in a line: BSK_LPS_IL8: BioMAP Diversity Plus: LPS Assay for Interleukin-8 (IL8) Biomarker Activity (AID 2283078). Conditions: primary human HUVEC with PBMC; actives raise or lower the signal. The gist of the method: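 ELISA read-out of IL-8 after 24 h chemical treatment of LPS-activated endothelial/PBMC human primary co-cultures. Changes either up or down relative to DMSO; overt cytotoxicity checked by sulforhodamine B staining in parallel wells.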

Experiment [20] can be described thus: BSK_LPS_SRB: Viability Assessment in the BioMAP Diversity Plus: LPS Assay (AID 2283079).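 Note: total protein by sulforhodamine B absorbance as a cytotoxicity measure; measured one day after compound addition.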 Conditions: primary human HUVEC with PBMC. The gist of the method:
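SRB viability endpoint: cells fixed with 10% TCA, stained with 0.1% SRB, read at 560 nm, 24 h post-dose. HUVEC/PBMC co-culture; signal change in either direction scored relative to DMSO.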

Sequence of E-selectin (Homo sapiens) (P16581 whole entry, looked up): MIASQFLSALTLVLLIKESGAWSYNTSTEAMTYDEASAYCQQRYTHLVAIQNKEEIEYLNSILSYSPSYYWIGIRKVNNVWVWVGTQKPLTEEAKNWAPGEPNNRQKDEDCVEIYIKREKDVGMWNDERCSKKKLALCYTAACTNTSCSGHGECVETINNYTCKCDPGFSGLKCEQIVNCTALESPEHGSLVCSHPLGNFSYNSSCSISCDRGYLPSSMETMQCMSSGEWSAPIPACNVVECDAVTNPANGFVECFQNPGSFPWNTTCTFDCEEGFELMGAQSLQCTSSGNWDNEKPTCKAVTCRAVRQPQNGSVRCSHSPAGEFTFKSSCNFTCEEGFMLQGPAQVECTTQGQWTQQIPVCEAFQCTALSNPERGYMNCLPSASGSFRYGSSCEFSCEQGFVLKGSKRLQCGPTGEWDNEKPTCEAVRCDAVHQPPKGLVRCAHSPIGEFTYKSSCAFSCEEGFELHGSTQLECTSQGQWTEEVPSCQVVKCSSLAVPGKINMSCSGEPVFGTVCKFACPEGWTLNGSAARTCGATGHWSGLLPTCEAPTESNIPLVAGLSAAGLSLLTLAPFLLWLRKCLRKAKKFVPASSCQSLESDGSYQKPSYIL

`Cc1cccnc1`: the outcome in [1], in experiment [2], in [3], in experiment [4], in experiment [5] and in experiment [6] was inactive. Besides, the result in experiment [7], in experiment [8], in experiment [9], in [10], in experiment [11] and in [12] was inactive. Moreover, the result in [13], in experiment [14], in [15], in experiment [16], in experiment [17] and in experiment [18] was inactive. The outcome in experiment [19] and in experiment [20] was inactive.

For `CCCCCCC(O)CCCCCCCCCCC(=O)OC` (stereo not given), the outcome in [1], in [2], in experiment [3], in [4], in experiment [5] and in [7] was inactive. Also, the outcome in [8], in [10], in experiment [11], in experiment [12], in experiment [13] and in [14] was inactive. The result in experiment [15], in experiment [16], in experiment [17], in experiment [18], in experiment [19] and in experiment [20] was inactive. Also, the half-maximal activity concentration (AC50) in [6] is 4.09 µM (active); in experiment [9] it was 6.22 µM (active).

In the case of `COC(=O)/C=C\C(=O)OC`, the outcome in experiment [1], in [2], in [3], in experiment [4], in [5] and in [6] was inactive. The result in experiment [7], in experiment [8], in experiment [9], in experiment [10], in [11] and in [12] was inactive. Moreover, the outcome in [13], in experiment [14], in experiment [15], in experiment [16], in experiment [17] and in experiment [18] was inactive. Besides, the outcome in [19] and in [20] was inactive.

For `CCC(C)=NO`, the result in experiment [1], in experiment [2], in experiment [3], in [4], in [5] and in experiment [6] was inactive. Moreover, the result in experiment [7], in experiment [8], in experiment [9], in experiment [10], in experiment [11] and in [12] was inactive. For the same compound, the result in experiment [13], in experiment [14], in experiment [15], in experiment [16], in experiment [17] and in experiment [18] was inactive. For the same compound, the outcome in experiment [19] and in experiment [20] was inactive.
